# Autofluor 339 – intrinsic fluorescence of library compounds, ex339/em460 – biochemical, MLSMR library, data from DPM-DC assay, artefact control, profiling panel; compound autofluorescence, ex339/em460 nm, NADH buffer; active compounds read high; 1 = no-compound wells, NADH background; fluorescence fold increase at 10 µM; 5.5% of 65,000 active;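 active means at 10 µM, mean starting fluorescence two-fold or more over control wells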;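 further: signal is the first read of a kinetic run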
# NADH enzymes – inhibitors of enzymes used to reach an NAD/NADH endpoint; coupled PK/LDH NADH assays, four targets; IC50, µM (series often up to 10 µM), for inactives: at the highest dose inhibition; 0.02% of 65,000 active; AID 774;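 active means single-dose screening hits from any of four coupled enzyme assays that gave an IC50 when retested across doses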;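 further: the DPM-DC format reads NADH fluorescence rather than 340 nm absorbance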
# MK inhibit – S. pneumoniae mevalonate kinase inhibition; purified MK, PK/LDH-coupled NADH absorbance 340 nm; inhibition, % at 10 µM; 0.48% of 65,000 active;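 active means ranked among the strongest by inhibition in the single 10 µM screen, a fixed top-ranked set picked for dose follow-up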
# PMK inhibit – blocks S. pneumoniae phosphomevalonate kinase | purified PMK, PK/LDH-coupled NADH absorbance 340 nm | inhibition, % at 10 µM | AID 539 | 0.49% of 65,000 active;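 active means top-ranked compounds by inhibition in the single 10 µM screen, taking a fixed number of the strongest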;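 further: 0% = full reaction with DMSO carrier and 100% = background rate without enzyme reaction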
# Spn DPM-DC inh – blocks S. pneumoniae diphosphomevalonate decarboxylase. purified DPM-DC, PK/LDH coupled NADH fluorescence. calls only at 10 µM. 0.49% of 65,000 active. AID 556;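 active means the 320 compounds with the highest percent inhibition in the single-dose primary screen, excluding strongly autofluorescent ones, cut at about 32% in these data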;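 further: kinetic rate of NADH fluorescence loss reporting ADP formed by the decarboxylase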
# Abs 340nm – absorbance at 340 nm; compound absorbance at 340 nm, fold over control; fold change at 10 µM; 65,000 tested, under 10 active; AID 708;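 active means at 10 µM dose, initial 340 nm absorbance at least 2 fold that of control wells; inactive means change under 2 fold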;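 further: initial absorbance extrapolated from kinetic A340 decline of NADH oxidation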
# * marks the source's active call; other numbers are inactive results; i = inactive; nt = not tested or not shown; + = active, no number. Hits are enriched below; roughly 6.3% of the tested compounds scored in any of these assays.
SMILES,Autofluor 339,NADH enzymes,MK inhibit,PMK inhibit,Spn DPM-DC inh,Abs 340nm
Cc1nccn1CC(O)COC1CCCCC1 (configuration not stated),1,7%,20,1,i,0.98
COc1ccc(S(=O)(=O)N(CC(=O)N2CCCC2)Cc2ccccc2)cc1,1.1,0%,0,0,i,1.1
CC(C)NC(=O)Cn1cc(C#N)c2cc(Br)ccc21,1.1,3%,8,0,i,1
COc1cc2c(cc1NC(=O)c1ccc3c(c1)OCO3)oc1ccccc12,3*,13%,5,0,+,1.1
COC(=O)CCC(=O)N1CCc2cc(S(=O)(=O)N3CCN(c4ccccc4Cl)CC3)ccc21,1.1,4%,3,10,i,1
O=C1CCCC2=C1C(c1cccs1)n1nc(SCc3ccccc3F)nc1N2 (configuration not stated),2.2*,2%,4,0,i,1
Cn1c(C(=O)N(Cc2ccccc2)Cc2cccs2)cc2sccc21,1,5%,0,15,i,0.99
O=C(Nc1ccccc1)N(CCCN1CCOCC1)Cc1cc2cc3c(cc2[nH]c1=O)OCCO3,2.5*,5%,12,13,nt,1
Cc1cnc(N)c2c(=O)oc3ccccc3c12,2.1*,6%,5,6,nt,1.1
CCn1cc(C(C)NC(=O)COc2ccc(Cl)cc2C)c(C)n1 (configuration not stated),1,11%,7,9,i,0.99
COc1ccc(-c2oc3ncnc(NCCN4CCOCC4)c3c2-c2ccc(OC)cc2)cc1,3.8*,9%,9,8,nt,1.1
CC(=O)N1CCc2cc3nc(C)cc(C)c3cc21,4.1*,9%,3,15,nt,1.1
N#Cc1nc(-c2ccccc2F)oc1NCc1cccc2c1OCO2,1.7,1%,4,0,i,1
Cn1cc(C(=O)NCCN2CCN(c3ccccc3F)CC2)c2c3ccccc3n(C)c2c1=O,3.5*,11%,2,8,i,1.1
Cc1cccc(OCc2nc(C#N)c(NCCN(C)C)o2)c1,1,2%,8,9,i,0.97
Cc1ccc(S(=O)(=O)N2CCC(C(=O)Nc3ccccc3N3CCCCC3)CC2)cc1,1,4%,0,11,i,0.99
O=C(CCN1CCN(c2ccccc2F)CC1)Nc1ccc2c(c1)OCO2,1.4,13%,11,12,i,1
Cn1c(SCc2ccc3c(c2)OCO3)nnc1-c1ccccc1,1,2%,4,16,i,1
Cc1ccc(-c2nnn(CC(=O)N(Cc3ccccc3)C(C(=O)NC3CCCC3)c3ccncc3)n2)o1 (configuration not stated),1.1,2%,0,5,i,1
COc1ccc(C(=O)N2CCN=C2SCc2cccnc2)cc1OC,1.1,3%,8,0,i,1
Cc1nc2oc3ccccc3c(=O)c2c(=O)n1Cc1ccccc1,1.1,4%,8,5,i,0.98
Nc1nc2n(n1)C(c1cccs1)CC(c1ccc(F)cc1)N2 (configuration not stated),1.1,2%,1,6,i,1
O=C1CCC(C(=O)NC2(C(=O)NC3CCCCC3)CCCCC2)N1 (configuration not stated),1.1,4%,2,5,i,1
CC(C)(C)NC(=O)C1CCN(C(=O)c2ccc(Br)cc2)CC1,1.1,3%,2,6,i,1
Cn1c(-c2nonc2NC(=O)c2ccc(C(C)(C)C)cc2)nc2ccccc21,2.6*,11%,0,10,i,1
SMILES,Autofluor 339,NADH enzymes,MK inhibit,PMK inhibit,Spn DPM-DC inh,Abs 340nm
CCN(CC)CCN=C1CCCc2ccccc2N1,1.1,4%,5,6,i,1
O=C(c1cccs1)N(CCO)Cc1cc2cc3c(cc2[nH]c1=O)OCCO3,2.5*,7%,0,1,i,1.1
COc1ccc2c(-c3ccccc3)cc(N3CCOCC3)nc2c1,2.9*,9%,21,7,i,1
COc1cc(OC)c2c(C)c(Cl)c(=O)oc2c1,3.7*,5%,0,9,nt,1.1
Cc1ccc(-c2nn3c(C)nnc3s2)cc1NC(=O)c1ccc(-c2ccc(Cl)cc2Cl)o1,3.7*,4%,6,2,nt,1.1
Clc1ccc(OCCn2ccnc2)c(Cl)c1,1.1,4%,6,3,i,1.1
COC(=O)c1c(NC(=O)c2ccc(C)o2)sc2c1CCCCC2,3.7*,9%,13,4,nt,1.1
CCOCCCn1c(=N)c(C(=O)Nc2cc(C)on2)cc2c(=O)n3ccccc3nc21,2.1*,1%,1,0,nt,1
CC(C(=O)NCC1CCCO1)N(C(=O)c1snc(C(N)=O)c1N)c1ccccc1 (configuration not stated),3.1*,12%,13,19,i,1.1
CCOC(=O)N1CCC(NC(=O)Cn2ncn3c(cc4sc(CC)cc43)c2=O)CC1,1.1,6%,4,14,i,0.99
Cn1c(Cc2ccccc2)nnc1SCC(=O)Nc1ccccc1N1CCOCC1,1.1,2%,5,1,i,1
COC(=O)C1=CN(CCCN2CCCC2=O)C=C(C(=O)OC)C1c1ccccc1C(F)(F)F,2.2*,7%,7,7,nt,1
CC(=O)Nc1ccc2oc(-c3ccccc3Br)nc2c1,2.2*,11%,7,5,i,1
COc1cc2c(cc1OC)-c1cc(Nc3ccc4c(c3)OCCO4)nc(=O)n1CC2,1.3,4%,0,10,i,1.1
O=C(O)c1cc(Cl)c2ccccc2c1O,3.8*,8%,12,4,nt,1.1
CCCCCCNC(=O)c1c(N)n(/N=C/c2ccco2)c2nc3ccccc3nc12,3*,5%,11,10,nt,1.1
CC(C)Cn1c(N)c(C(=O)NCC2CCCO2)c2nc3ccccc3nc21 (configuration not stated),2.1*,4%,5,3,nt,1.1
COc1ccc(CN2CCN(C(=O)CN3C(=O)C4C5C=CC(C5)C4C3=O)CC2)c(OC)c1OC (configuration not stated),1.1,9%,7,19,i,0.98
Cc1ccccc1OCCCN1CCCC1,1.1,14%,43*,0,i,1.1
CCc1nc(Nc2ccncc2)c2oc3ccccc3c2n1,2*,15%,17,8,i,1.2

# Screening results from PubChem BioAssay.
